# Laboratory results: PMC12136788
# Residue numbers refer to the chain shown, from its start. Over roughly 24,000 sequences, “enrichment r” has its median near 0.99; the highest 2% begin near 3.7. This is one part of a sample in which the highest values are shown more often than they occur.
# T1: UNK ZnF1-3 (human, UniProt Q9C0B0 31-174)
# T1 sequence: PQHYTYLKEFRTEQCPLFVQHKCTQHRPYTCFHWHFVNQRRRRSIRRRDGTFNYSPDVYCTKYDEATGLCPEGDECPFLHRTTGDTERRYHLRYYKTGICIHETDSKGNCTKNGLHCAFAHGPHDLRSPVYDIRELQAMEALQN
# B1: 33187691_33187811_5116_3pUTR_ENSG00000170275_ENST00000320954|human|control|control (ssRNA)
# RNA: GGGAGUUCUACAGUCCGACGAUCGCCUGCAGAACCAAACAGCAACCACUGAGCUCCAUGCUGAUGGGUCAAAGGACAAGCAAGGCAUCUUAGAGCAGGCCUGGAAGCUCCCACAAAGCUUACAAAUGUGUUUGUUUUUUCGAACAACAGAGGAUUGAGCAUCA
# B2: chr6:38652254:38652255:-_ENSG00000124767_ENST00000373365|hu_hu|hu_hu_hu_mus_False|18_18 (ssRNA)
# RNA: GGGAGUUCUACAGUCCGACGAUCCGAGAACUUCAUAGCAGGGAAGUCAAGCUUCUGCAGGAGGGUCAGUCCAAGAACCCUCGUAUAAAAAUCCAGGGACUUCUUAGGAUCCUUAAUUCGUAGCAUGGUUUGCUGCAGUAGAAACAACAGAGGAUUGAGCAUCA
# B3: chr2:43450610:43450611:-_ENSG00000152518_ENST00000282388|hu_hu|motif|central (ssRNA)
# RNA: GGGAGUUCUACAGUCCGACGAUCAGUUAAAUAGUUUUCAUAUUGAGUUGUGGUGCAGUGGUGCGAAUCAACUCAAAACAGCGGAAAAUUCAGCAGUUAUUCUCCAACAAUUACAAAGUAAGCUCUGCGCAAGGCUUCCAGAGGCAACAGAGGAUUGAGCAUCA
# B4: chr17:36096658:36096659:-_ENSMUSG00000038762_ENSMUST00000043757|mus_mus|FALSE|FALSE (ssRNA)
# RNA: GGGAGUUCUACAGUCCGACGAUCCUGCUUCUCGUACUGCUUUAGCAGCUCUUUCUGCUUCUGCUGGUACAUCUUCUUGAAGGUCAUGUAAUUGCCCCUGUAGUAAUGGAGCCGCUGGGUGUCCAGGUGGAUGAUAUCAGUGCACAACAGAGGAUUGAGCAUCA
# B5: chrX:71549400:71549401:+_ENSMUSG00000019087_ENSMUST00000019231|mus_hu|mus_mus_mus_hu_False|28_98 (ssRNA)
# RNA: GGGAGUUCUACAGUCCGACGAUCGCAGUAGGAAGAGCAAACCUUUCCAGUCCAGUGCGCUGCAGGGUGGGAAAGCAACAACACGGACACCGUCCCACCCUCAACCCUCUCAGGUGUACAGGGUCACACAAUCUGGGUCAAAGACAACAGAGGAUUGAGCAUCA
# B6: chr13:100193180:100193181:-_ENSMUSG00000052727_ENSMUST00000064762|mus_mus|FALSE|FALSE (ssRNA)
# RNA: GGGAGUUCUACAGUCCGACGAUCAUAAUAUAAAGGCUAAAUAAAUUUAAGUUGGAAAACUGGAAGAUAACUCCAUCUUCUAUGAAAGAAAAGUCAACCAGAGGUCUGGAUUUGGCAAGAAGGCUAGAAAUUGUUUCUCUUCACCAACAGAGGAUUGAGCAUCA
# B7: chr4:11091628:11091629:+_ENSMUSG00000028211_ENSMUST00000029865|mus_mus|motif|central (ssRNA)
# RNA: GGGAGUUCUACAGUCCGACGAUCUUCUUUCUCACUGAAUUCUGGUUCUUGGCUGGAAGAAGUAGUGACUUCGCCGGCAAACAUUUUAUUCAGUCUCUGAAACAUUGUUAAGGCAAGAUUGAGAUUUUGGCUAGAUAUCUUUAUCAACAGAGGAUUGAGCAUCA
# B8: chr13:100193180:100193181:-_ENSMUSG00000052727_ENSMUST00000064762|mus_mus|motif|central (ssRNA)
# RNA: B6 RNA with U80G, A81G
# B9: chr1:182797045:182797046:+_ENSMUSG00000038806_ENSMUST00000038091|mus_hu|FALSE|FALSE (ssRNA)
# RNA: GGGAGUUCUACAGUCCGACGAUCAGACUCAAGCUAAAUAGAAGAAAGAAAAUAACAGAAAUUAAUUAUAUAAACAAUUGAGAAAAAUAAAACCAAAGGUUGGUUCUUUAAAAGUUAUAUCGUCGGCCAGGCACGGUGGCUCACCAACAGAGGAUUGAGCAUCA
# B10: chr17:65337090:65337091:-_ENSG00000197170_ENST00000584008|hu_hu|FALSE|FALSE (ssRNA)
# RNA: GGGAGUUCUACAGUCCGACGAUCACCAGUCAUUUAAUAAAUUAUUUGGAUCCUUGGGUCUCUGGAAGUUGAUAAUUCCUGCUAAUCUGUCUACUUUAGCAAAGAUGGUCUUGUUAACUACUAGAUUUGAGAGAAAGGCUUCGGCAACAGAGGAUUGAGCAUCA
# B11: 134340332_134340452_1702_CDS_ENSG00000130723_ENST00000357304|human|control|control (ssRNA)
# RNA: GGGAGUUCUACAGUCCGACGAUCAGGGCCGUUUUCCUGGGGAGAUGCCUUCUCAGCACUUGGAGACCAGGGCACUUCCUUCUCUGCCUGCUUCCGGGCCUCACCUGCCUUUCGUGCCUGCUUACACUUCUGGUCCAGCUGCUUCAACAGAGGAUUGAGCAUCA
# B12: 79156280_79159801_5654_CDS_ENSMUSG00000039414_ENSMUST00000097281|mouse|control|control (ssRNA)
# RNA: GGGAGUUCUACAGUCCGACGAUCACUGCUGGCAGACCACAGGAAGAGCGCAAUGGCUGUGAGUGUGCUCACUUCGUCAGGUGCGGGCAUACAGUCAUCUGGUUGAGAAUAUUCCAGGAUGCAGGCAAGGGUGCUCCGGAUUAGCAACAGAGGAUUGAGCAUCA
# B13: chr10:40656395:40656396:+_ENSMUSG00000019831_ENSMUST00000105509|mus_mus|FALSE|FALSE (ssRNA)
# RNA: GGGAGUUCUACAGUCCGACGAUCUUGUGAUGGAGGAGAUGGAGGCAUUAAUGGAGCAUGGGGACCCGGGGCAGUAGAUGGUGCUGGAUGGAGCCCAGAGGGAGGAUGAGCAAGAGCUGCAACUGCGACAGGAGAUGAUGGCCGCAACAGAGGAUUGAGCAUCA
# B14: chr4:144460044:144460045:+_ENSG00000153147_ENST00000283131|hu_mus|hu_hu_hu_mus_False|8_68 (ssRNA)
# RNA: GGGAGUUCUACAGUCCGACGAUCACGGUCCAUAGCCUGAAGAUCAACUUGCGGAUUCCAAUCUGAGUCAUACAAAAUGACUACAUCAGCAGUUGCAAGAUUGAUGCCCAGACCACCAGCACGUGUGCUUAACAUGAAUACAAACAACAGAGGAUUGAGCAUCA
# B15: chr22:19452774:19452775:-_ENSG00000070010_ENST00000399523|hu_hu|hu_hu_hu_mus_False|58_88 (ssRNA)
# RNA: GGGAGUUCUACAGUCCGACGAUCCUUCUCAUUGUAGUUGAUAGCAAUCACAUCCCCAGUCGUCAGACAGGCGAAGUUCCUAAGUGCAUUUUCUAAUACCGCUUUAGGGUUGGUAAUAUCCAGGAAGUCUGGGCUCUGAGGCUGCAACAGAGGAUUGAGCAUCA
# B16: 91655523_91655643_1000_CDS_ENSMUSG00000022961_ENSMUST00000114036|mouse|control|control (ssRNA)
# RNA: GGGAGUUCUACAGUCCGACGAUCCUCCGAUGGUGCUUCUACAGGCUGCUCUGGCAAUCUUUGCACGUCAGUUGUAGAUGACUCUGGAAAAUCCAUUGUUGAUGGGCUUGGUUCAGGGUGCACCUCAGUAGGUGUCUCUGACACCAACAGAGGAUUGAGCAUCA
# B17: chr16:2011185:2011186:+_ENSG00000140990_ENST00000268668|hu_hu|motif|central (ssRNA)
# RNA: GGGAGUUCUACAGUCCGACGAUCCACGCGGCGGUACUGCCGGUGGUAGUAGUAAUACCUGUUCUUUGCGUGCUGCCGCUCGGUAAAUUCUCUCACGAGGGUCACGGGUCGGUCCACGAUGAGGUCGAACGCUUUCAUCAUGUACAACAGAGGAUUGAGCAUCA
# B18: chr10:75542919:75542920:+_ENSG00000172586_ENST00000372833|hu_mus|FALSE|FALSE (ssRNA)
# RNA: GGGAGUUCUACAGUCCGACGAUCUGAGAGUUCAUUGAAAAUAUUUCUCCAUUUUCAGAUGAGAUGAGAUUUGUUGGGAAAUCUCUGUAACAACUUGGUCAUCUUGUGGGGAGAUAAACUCUCGGACUGUCCCAGAGACUCCUGCAACAGAGGAUUGAGCAUCA
# B19: chr15:85967975:85967976:+_ENSMUSG00000035900_ENSMUST00000088931|mus_mus|FALSE|FALSE (ssRNA)
# RNA: GGGAGUUCUACAGUCCGACGAUCACAGAGCAUUUUAGGUUUAUUAAAUAAAAAUUAUAAUUUAUACAAGACUUUGUAUCUAAACAAGGUUUUCUUUUUUUAAAAAAAAAAGUGACAGAGGAUUUUUUUUCCUAUCAGUUCUUUCAACAGAGGAUUGAGCAUCA
# B20: chr15:85967975:85967976:+_ENSMUSG00000035900_ENSMUST00000088931|mus_mus|motif|central (ssRNA)
# RNA: B19 RNA with U80G, A81G
# B21: chr5:162868235:162868236:+_ENSG00000113328_ENST00000340828|hu_hu|motif|central (ssRNA)
# RNA: GGGAGUUCUACAGUCCGACGAUCCCAACACACCUUCUCCAAUACAAUCUUUUCCAUUCUCAUCAAGUCUGAAACCGUAAACCGGUAUUGACUUAUUCGGAUCAAGUCAGUUGCCAAUGGGACAUUCCUUUCCUCUUCUAUUGACAACAGAGGAUUGAGCAUCA
# B22: chr9:14812383:14812384:-_ENSMUSG00000031934_ENSMUST00000164273|mus_mus|mus_mus_mus_hu_True|28_108 (ssRNA)
# RNA: GGGAGUUCUACAGUCCGACGAUCAUAGCUCAAGUAGAUACACGCUAACAGUAUAAUGAUGAGUGUCAGCAGGCGGCAGCUAAUGUACUUGAUGAUUAAAUUAUUAGAGUUCUUUUUUGUCUUCAAGUACUGCUCCACAAUUGGCAACAGAGGAUUGAGCAUCA
# Molecular target: T1, UNK ZnF1-3
# Assay: nsRBNS (natural sequence RNA bind-n-seq); RBNS binding buffer (assumed for nsRBNS): 25 mM Tris pH 7.5, 150 mM KCl, 3 mM MgCl2, 0.01% Triton X-100, 500 ug/ml BSA, 20 U/ml SUPERase-In, 4 C; UNK is unkempt and MSI1 is Musashi-1; names of the RNAs are library labels; protein concentration not given here; high values mean tight binding
row,Binder,binding signal [enrichment R]
1,B1,1.65
2,B2,0.56
3,B3,1.75
4,B4,0.639
5,B5,0.931
6,B6,3.86
7,B7,0.789
8,B8,6.8
9,B9,14.2
10,B10,1.44
11,B11,0.675
12,B12,1.35
13,B13,3.38
14,B14,0.925
15,B15,0.785
16,B16,0.484
17,B17,0.392
18,B18,0.344
19,B19,4.57
20,B20,7.03
21,B21,0.785
22,B22,1.06
